Screens as filed in PubChem.
D2 ag-1: activates the human D2 dopamine receptor | HEK293 T-REx D2 cells, calcium flux agonist mode | hit rate 0.53% among 340,000 | activation, % at 2 µM;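 active means activation over 3 SD above normal in the single-dose calcium agonist read, cut at about 30% in these data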
Target sequence (P14416 whole entry, looked up): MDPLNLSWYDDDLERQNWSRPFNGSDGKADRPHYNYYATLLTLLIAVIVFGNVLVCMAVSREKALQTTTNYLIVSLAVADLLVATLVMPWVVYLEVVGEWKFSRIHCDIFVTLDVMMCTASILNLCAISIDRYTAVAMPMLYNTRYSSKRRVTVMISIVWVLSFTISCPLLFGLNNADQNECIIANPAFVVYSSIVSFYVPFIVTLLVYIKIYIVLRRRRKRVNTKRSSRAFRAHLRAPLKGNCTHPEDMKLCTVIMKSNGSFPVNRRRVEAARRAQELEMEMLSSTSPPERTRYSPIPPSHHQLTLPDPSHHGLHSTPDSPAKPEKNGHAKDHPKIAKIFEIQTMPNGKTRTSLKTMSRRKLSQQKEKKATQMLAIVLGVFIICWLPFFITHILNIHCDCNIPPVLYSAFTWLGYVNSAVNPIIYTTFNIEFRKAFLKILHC
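Tetracycline-induced HEK293 Trex cells with D2 receptor force-coupled to calcium signaling, plated overnight at 30 C and loaded with no-wash calcium dye. Calcium flux read kinetically for 180 s after compound addition; responses flag agonists.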
D2 PAM-1: positive allosteric modulators of human D2 dopamine receptor; P14416; DiscoveRx D2 beta-arrestin cells, luminescence, 90 min; 100% = 57 uM dopamine signal; hit rate 0.23% among 360,000; AID 624464; potentiation, % (test concentration not listed); in the data active means potentiation above about 50%; inconclusive means mostly about 30% to 49%
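PathHunter D2 cells, attached overnight at 37 deg C, received compound in DMSO plus dopamine at EC20 (50 nM final) for 90 min at 37 deg C. Beta-arrestin recruitment was read as luminescence after 1 h with detection reagent at ambient temperature.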
D2 ag-2: agonists of human D2 dopamine receptor (beta-arrestin) | P14416 | DiscoveRx PathHunter D2 beta-arrestin, luminescence, 90 min; 100% = 57 uM dopamine signal | activation, % (concentration not given with the values) | hit rate 0.084% among 360,000; in the data active means activation above about 40%; inconclusive means between about 15% and that limit
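Agonist mode: compounds alone added to overnight-plated D2 PathHunter cells for 90 min at 37 C, with 57 uM final dopamine (EC100) defining full response. Beta-arrestin recruitment detected by chemiluminescent reagent, read after 1 h at ambient temperature.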
D2 antagonist: antagonists of human D2 dopamine receptor; P14416; HEK293 TREx D2 cells, calcium flux, dopamine EC80; inhibition, % at 10 µM; hit rate 2% among 340,000; AID 485344; in the data active means inhibition above about 30%; inactive means below that, where a call was filed
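Tetracycline-induced HEK293 T-REx cells expressing D2 force-coupled to calcium signalling were dye-loaded, exposed to compound for 180 s, then challenged with an EC80 of dopamine; calcium flux was followed kinetically for a further 180 s.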
D2 PAM-2: positive allosteric modulators of human D2 dopamine receptor; P14416; HEK293 T-REx D2, calcium flux, EC20 dopamine potentiation; potentiation, % at 10 µM; hit rate 0.34% among 340,000;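 active means potentiation over 3 SD above the plate norm, cut at about 30% in these data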
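Tetracycline-induced Hek293 Trex D2 cells, force-coupled to calcium, loaded with no-wash calcium dye. Compound added with 180 s kinetic read for agonism, then EC20 dopamine and a further 180 s read for potentiation.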
Large screens that a line does not name were inactive. Sampled rows, rich in hits. Any-hit rate of the full collection: about 2.4%.

CC1=C(CCN2CCN(C3CCCC3)C(CCO)C2)C(C)(C)CCC1 (stereo unspecified)	none
CC1CCN(C(=O)CSc2nnc(-c3ccc(S(=O)(=O)N4CCOCC4)cc3)n2C)CC1	D2 PAM-2 53
COc1ccccc1CN1C[C@@H]2C[C@@H](c3ccc(C)c(C)c3)N3CCC[C@@]23C1=O	D2 antagonist 35
CCCCn1c(CNC(=O)CCC)nc2ccccc21	D2 antagonist 33.7
O=C1CC2(CCCC2)CC(=O)N1CCCCN1CCN(c2ncccn2)CC1	D2 antagonist 87.9
CC1(C)OC2OC(C(=O)N/N=C/c3ccccc3F)C3OC(C)(C)OC3C2O1 (stereo unspecified)	none
CCCN(C)C[C@H]1OCc2cnnn2CCCC(=O)N([C@H](C)CO)C[C@@H]1C	none (no result: D2 ag-1, D2 antagonist, D2 PAM-2)
O=C1/C(=C/c2cccc3ccccc23)CCCc2ccccc21	D2 PAM-2 59.4
Cc1c(OCC(=O)N[C@@H](CSCc2ccccc2)C(=O)O)ccc2c3c(c(=O)oc12)CCC3	D2 antagonist 31
O=C(CSc1ncccn1)N/N=C/c1cccc(OC2CSC2)c1	D2 antagonist 36
Cn1c(-c2ccccc2)cnc1SCC(=O)N1CCCc2ccccc21	none
O=C(c1cccc(Cl)c1)N1CCN(Cc2ccncc2)CC1	none
O=C1C(Nc2ccccc2)=C/C(=N/S(=O)(=O)c2cccs2)c2ccccc21	none
Cn1c(SCC(=O)NCc2ccc(F)cc2)ncc(C(=O)Nc2ccccc2)c1=O	D2 antagonist 32.1
O=C(ON=C1CCN(S(=O)(=O)c2ccccc2)CC1)c1cccc(Cl)c1	D2 PAM-2 34.1
N#CC(C#N)=C1C=C2C=C(N3CCOCC3)CCC2CC1 (stereo unspecified)	D2 ag-1 132.0, D2 antagonist 65.3
Cn1c(=O)[nH]c(=O)c2c1nc(CN1CCN(c3ccccc3F)CC1)n2CCCc1ccccc1	D2 PAM-2 32
CCCC(=O)Nc1ccc(NC(=O)c2ccccc2)nc1	none
O=C(NCc1ccc(F)cc1)c1ccc2c(=O)n3c(nc2c1)CCCCC3	none
COc1ccccc1/C=C1\SC(=S)N(Nc2nc(C)cc(C)n2)C1=O	none
COc1ccc(-c2cnc3c(NC(C)=O)cc(-c4ccc(C(=O)N5CCOCC5)cc4)cn23)cc1OC	none (no result: D2 ag-1, D2 antagonist, D2 PAM-2)
CCn1cc(C(=O)OCc2ccc(F)cc2)c(=O)c2ccc(C)nc21	D2 PAM-2 34.9
NC(=O)c1cc[n+](Cc2ccc([N+](=O)[O-])cc2)cc1	D2 antagonist 39
COc1ccc(OC)c(CN2CCCCCC2)c1	none
O=C(C1CCN(CCCc2ccccc2)CC1)N(CCc1ccccc1)Cc1ccccc1	D2 antagonist 39
Cn1c(SCc2ccccc2)nnc1-c1c[nH]c2ccccc12	D2 antagonist 35.2
CCOC(=O)c1csc(NC(=O)C2=COCCO2)n1	none
CCN(CC)CCOc1cccc(C(C)C)c1	D2 antagonist 73 (no result: D2 PAM-2)
CCN(CC)CCn1c(NCc2ccc(OC)cc2)nc2ccccc21	D2 antagonist 74.7
CC(S(=O)(=O)c1ccccc1)S(=O)(=O)c1ccccc1	none (no result: D2 ag-1, D2 antagonist, D2 PAM-2)
CCOc1ccc(CN(C)CC(O)COC(c2ccc(OC)cc2)c2ccc(OC)cc2)cc1 (stereo unspecified)	D2 antagonist 30
CC1Cc2ccccc2N1C(=O)CN(C)CC(=O)Nc1ccc(F)cc1 (stereo unspecified)	D2 antagonist 43
COc1ccccc1NC(=O)Nc1nc(CC(=O)Nc2cccc(F)c2)cs1	none
O=C(Nc1ccc(CN2CCOCC2)cc1)c1ccc(-c2cccc([N+](=O)[O-])c2)o1	none
COc1ccc(-c2cc(C3CCN(Cc4cccc(C(F)(F)F)c4)CC3)[nH]n2)cc1	D2 antagonist 59.2
CCn1cc(C(=O)OCc2ccccc2)c(=O)c2ccc(C)nc21	none
N#CCC(=N)N1CCN(c2cccc(Cl)c2)CC1	D2 antagonist 63
Cc1nc2c(=O)n(C)c(=O)n(C)c2nc1Cl	none
COc1cc(NC(=O)c2ccc3c(c2)OCO3)ccc1NC(=O)C(C)C	D2 antagonist 64
CCCCCCC(C)NC(=S)Nc1cc(S(=O)(=O)N(C)C)ccc1C (stereo unspecified)	D2 antagonist 92.2
CN1C(=O)CSc2ccc(NC(=O)NCc3ccccc3)cc21	D2 antagonist 30
CCc1ccccc1NC(=O)Cn1c(=O)n(Cc2ccc(OC)cc2)c(=O)c2oc3ccccc3c21	none (no result: D2 PAM-1, D2 ag-2, D2 antagonist)
Cc1ccc(CC(=O)Nc2nncs2)cc1	D2 antagonist 47
NC(c1csc(Nc2ccc(C(=O)NCCCO)cn2)n1)c1ccccc1Cl (stereo unspecified)	none (no result: D2 ag-1, D2 antagonist, D2 PAM-2)
COc1cc(Cl)c(NC(=O)CN(C)S(=O)(=O)c2ccc3[nH]c4c(c3c2)CCCC4)c(OC)c1	none (no result: D2 PAM-1, D2 ag-2, D2 antagonist)
CCOC(=O)c1[nH]c2ccc(F)cc2c1NC(=O)CCN1CCOCC1	none
COc1ccc(Cc2nnc(SCC(=O)c3ccccc3)o2)cc1	none
CCc1ccccc1NC(=O)/C(C#N)=C\c1ccc(Sc2ccccc2)o1	D2 PAM-2 40.1
O=C(Cn1cc([N+](=O)[O-])cn1)N1CCc2ccccc21	none
N#C/C(C(N)=O)=c1/ccc2c(c1)N1C3=C(CCCC3)CC3CCCCC31N=2 (stereo unspecified)	none
CCn1cc([N+](=O)[O-])c(C(=O)N2N=C3/C(=C/c4cccs4)CCCC3C2c2cccs2)n1 (stereo unspecified)	D2 PAM-2 43
Fc1ccc(NC(=S)NC2CCN(Cc3ccccc3)CC2)cc1	none (no result: D2 ag-1, D2 antagonist, D2 PAM-2)
c1ccc(NCCC2OCC3(CO2)COC(CCNc2ccccc2)OC3)cc1 (stereo unspecified)	none (no result: D2 ag-1, D2 antagonist, D2 PAM-2)
COc1ccc(OC)c(S(=O)(=O)Nc2ccc(O)c3ccccc23)c1	D2 PAM-1 89, D2 ag-2 inconclusive
N#CCCN(C(=O)COC(=O)c1cccc(S(=O)(=O)N2CCCC2)c1)c1ccc(F)cc1	none
CN1CCN(CCCN2c3ccccc3Sc3ccc(C(F)(F)F)cc32)CC1	D2 antagonist 79.1
Cc1ccc(C(=O)NCC(=O)NC23CC4CC(CC(C4)C2)C3)cc1	D2 ag-1 30
CN1CCCN(Cc2ccc(Cl)cc2Cl)CC1	D2 antagonist 35
CC(C)c1ccc(N(C(=O)CNC(=O)c2ccco2)C(C(=O)NC2CCCC2)c2ccncc2)cc1 (stereo unspecified)	D2 antagonist 31.4
O=C(NCc1ccco1)c1ccc2c(c1)N(Cc1ccc(F)cc1)C(=O)c1ccccc1S2=O (stereo unspecified)	none (no result: D2 PAM-1, D2 ag-2, D2 antagonist)
CC1=C(C(=O)N(C(C)C)C(C)C)CC(CC(=O)NCCN2CCOCC2)C(=O)N1Cc1ccc(C(C)(C)C)cc1 (stereo unspecified)	none (no result: D2 ag-1, D2 antagonist, D2 PAM-2)
Cc1cn([C@H]2C[C@H](O)[C@@H](/C=C/C(=O)N3CCN(Cc4ccc(F)cc4)CC3)O2)c(=O)[nH]c1=O	none (no result: D2 ag-1, D2 antagonist, D2 PAM-2)
COc1cccc(NC(=O)N2C3CCCC2CC(NC(=O)C2CC2)C3)c1 (stereo unspecified)	D2 antagonist 34
